Hits are enriched below; roughly 3.9% of the tested compounds scored in any of these assays.
CDK5 p35 inh: inhibitors of human CDK5/p35 kinase, primary screen, biochemical, single concentration | Recombinant CDK5/p35, ADP-Glo luminescence, 60 min | inhibition, % at 10 µM | Cyclin-dependent kinase 5 (Homo sapiens) + Cyclin-dependent kinase 5 activator 1 (Homo … | 330,000 compounds, 0.01% hits;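 active = highest replicate inhibition of at least 50% and at least 75% of replicates reaching 50%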;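 also: plate controls were DMSO neutral control for no effect and GW8510 at 10 µM for full effect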
Casp6 inh: human caspase-6 inhibitors, primary screen, biochemical, VEID-R110 fluorescence, single point, set 2. P55212. purified caspase-6, Z-VEID-R110 cleavage fluorescence. inhibition, % at 12.5 µM. 350,000 compounds, 0.53% hits;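 active = mean inhibition across replicates at least about 35%, with every replicate also reaching that limit, limit read from the data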;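 also: 0% = median of neutral control wells and 100% = no fluorescence left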
Target sequence (P55212 24-179 limits assumed): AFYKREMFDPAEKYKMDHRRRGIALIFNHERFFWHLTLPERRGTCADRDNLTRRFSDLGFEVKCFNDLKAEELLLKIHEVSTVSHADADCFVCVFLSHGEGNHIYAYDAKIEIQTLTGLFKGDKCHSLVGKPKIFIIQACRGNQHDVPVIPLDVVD
Target sequence (P55212 194-293 limits assumed): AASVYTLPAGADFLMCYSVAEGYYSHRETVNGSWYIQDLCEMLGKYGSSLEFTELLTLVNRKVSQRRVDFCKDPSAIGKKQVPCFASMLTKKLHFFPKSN
N-glyco inh: increase of ERlucT glycosylation luciferase signal, primary screen, N-linked glycosylation inhibitor project, D54 ERlucT cells, luminescence, set 2; reporter increase, % at 12.5 µM; 360,000 compounds, 0.23% hits; AID 588692, 2011; D54 ERlucT glycosylation luciferase reporter, 24 h; percent of 100 nM tunicamycin response;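 active = mean luciferase reporter signal, scaled so untreated is 0 and the glycosylation-blocking control 100, at or above a set limit in every replicate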;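 also: luciferase carries N-glycosylation sites so blocking glycosylation raises the light; 0% = median of neutral control wells and 100% = median of 100 nM tunicamycin wells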
NSD2 HMT inh: NSD2 histone methyltransferase inhibitors, primary screen, biochemical, AlphaScreen, single concentration, set 2; Histone-lysine N-methyltransferase NSD2 (Homo sapiens), O96028; NSD2 peptide methylation, 120 min; inhibition, % at 12.5 µM; 310,000 compounds, 0.54% hits; in the data active = inhibition above about 50%
SUMO Mot1 rescue: yeast Mot1-301 growth rescue at high temperature, primary screen, SUMOylation pathway inhibitor project, S. cerevisiae, ATP luminescence, 38.5C | S. cerevisiae Mot1-301 growth rescue; percent above DMSO median, 100 means doubled | growth rescue, % at 18.8 µM | 320,000 compounds, 1% hits;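 active = every valid replicate shows activation above 250% relative to neutral control wells; inactive = the rest, any valid replicate at or below 250%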;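 also: OY570 slx delta 5 strain wells were the positive control but not used for scaling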
ALR H2O2 inh: inhibitors of human ALR sulfhydryl oxidase, primary screen, biochemical, H2O2 detection, HRP-luminol luminescence, single point | FAD-linked sulfhydryl oxidase ALR (Homo sapiens), P55789 | purified ALR, DTT oxidation | inhibition, % (no concentration beside the values) | 290,000 compounds, 3.8% hits;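 active = mean replicate inhibition above about 79%, with every replicate also reaching it, limit read from the data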
Target sequence (P55789 whole entry, looked up): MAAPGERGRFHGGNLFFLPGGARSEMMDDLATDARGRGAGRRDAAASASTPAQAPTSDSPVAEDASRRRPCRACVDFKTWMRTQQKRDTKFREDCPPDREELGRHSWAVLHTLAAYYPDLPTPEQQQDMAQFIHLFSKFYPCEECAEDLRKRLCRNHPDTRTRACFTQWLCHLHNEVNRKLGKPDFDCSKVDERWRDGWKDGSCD
* marks the source's active call; other numbers are inactive results; ? = inconclusive; · = no result shown.

SMILES | CDK5 p35 inh | Casp6 inh | N-glyco inh | NSD2 HMT inh | SUMO Mot1 rescue | ALR H2O2 inh
C[C@@H]1CN([C@@H](C)CO)C(=O)c2cccc(NS(=O)(=O)c3ccccc3)c2O[C@@H]1CN(C)S(C)(=O)=O | · | 1 | · | · | · | ·
C[C@H]1CN([C@@H](C)CO)S(=O)(=O)c2ccc(C3=CCCCC3)cc2O[C@H]1CN(C)C(=O)Nc1ccc2c(c1)OCO2 | · | -1 | · | · | · | ·
C[C@H]1CN([C@@H](C)CO)C(=O)c2cc(C#CCN(C)C)cnc2O[C@@H]1CN(C)C(=O)c1ccc2c(c1)OCO2 | · | -2 | · | · | · | ·
Cc1cccc(N=Nc2c(N)n[nH]c2N)c1 | 1 | -3 | 0 | 9 | -2 | 93*
COc1ccccc1CNC(=O)CSc1ccc(-c2ccccn2)nn1 | -1 | 0 | 0 | -15 | 343* | -2
C/C=C/c1ccc2c(c1)O[C@@H](CN(C)Cc1ccc(C(=O)O)cc1)[C@@H](C)CN([C@H](C)CO)S2(=O)=O | · | -8 | · | · | · | ·
COc1ccc(S(=O)(=O)N[C@H]2CC[C@H](CC(=O)N3CCN(c4ccccc4)CC3)O[C@H]2CO)cc1 | · | 1 | · | · | · | ·
CCN(CC)c1ccc(NC(=O)Cn2cc3c(n2)CCC(C)C3)c(C)c1 (centres undefined) | -1 | -2 | 21 | · | -8 | 99*
COc1cccc(S(=O)(=O)N(C)C[C@@H]2Oc3ncc(C#CC(C)C)cc3C(=O)N([C@@H](C)CO)C[C@@H]2C)c1 | · | 1 | · | · | · | ·
Cc1noc(C)c1CSCC(=O)Nc1nc2ccc(S(C)(=O)=O)cc2s1 | 3 | 3 | -3 | 1 | -4 | 97*
CCOc1ccc(Nc2nc(Cc3nnc(SCC(=O)NCC4CCCO4)n3C)cs2)cc1 (centres undefined) | -2 | 37* | 1 | 3 | 13 | ?
O=C(NNC(=S)NC(=O)c1ccccc1)c1cccc([N+](=O)[O-])c1 | 2 | -4 | 2 | 1 | -1 | 98*
Cc1ccnc(SCC(=O)N2CCN(c3ccccc3)CC2)n1 | 1 | · | 0 | 1 | 12 | 98*
CN(C)c1ccc2c(c1)[C@@H]1C[C@@H](CC(=O)NCCN3CCCCC3)O[C@H](CO)[C@@H]1O2 | · | -1 | · | · | · | ·
C[C@@H]1CN([C@H](C)CO)C(=O)c2cc(NS(=O)(=O)c3ccccc3)ccc2O[C@@H](C)CCCCO[C@@H]1CN(C)S(C)(=O)=O | · | 3 | · | · | · | ·
COc1ccccc1C1/C(=C(/O)c2ccccc2)C(=O)C(=O)N1CCO (centres undefined) | -3 | · | 4 | -2 | -28 | -2
Cc1ccc(N(C(=O)c2ccc(Br)o2)C2C=CS(=O)(=O)C2)cc1 (centres undefined) | -1 | 0 | 0 | · | 117 | 77*
CC1(C(=O)NC(=S)N(Cc2ccccc2)c2ccccn2)CC1(Cl)Cl (centres undefined) | 0 | 1 | 3 | -1 | -12 | 55
Cc1ccc(SC(=O)c2c([N+](=O)[O-])c(C)nn2C)cc1 | 0 | 1 | 3 | 1 | -24 | ·
COc1ccc2c3c([nH]c2c1)[C@@H](CO)N(C(=O)C1CC1)CC31CN(Cc2nccs2)C1 | · | 0 | · | · | · | ·
CCOC(=O)c1sc2nc3c(SCC(=O)O)cc(C(=O)c4ccccc4O)cn3c(=O)c2c1C | -1 | 11 | 3 | 1 | -9 | 8
O=[N+]([O-])/C(C(Cl)=C(Cl)Cl)=C(/Sc1ccccc1)N1CCCCC1 | -1 | -1 | 0 | 0 | -7 | 92*
Cc1ccc(NC(=O)N/C=C/c2ccco2)c(C)c1 | 0 | · | -1 | 3 | -8 | 64
CC(C)NC(=O)N(C)C[C@@H]1OCCCC[C@@H](C)Oc2ccc(NC(=O)C3CCCCC3)cc2C(=O)N([C@@H](C)CO)C[C@@H]1C | · | -3 | · | · | · | ·
COc1cc(C2NC(=O)CS2)cc(OC)c1OC (centres undefined) | -1 | · | 1 | -2 | -1 | ·
SMILES | CDK5 p35 inh | Casp6 inh | N-glyco inh | NSD2 HMT inh | SUMO Mot1 rescue | ALR H2O2 inh
C[C@@H]1CN([C@@H](C)CO)C(=O)c2cccc(NS(=O)(=O)c3cn(C)cn3)c2O[C@@H]1CN(C)S(=O)(=O)c1cccs1 | · | 1 | · | · | · | ·
COc1ccc(-c2nc(CS(=O)CC(=O)NCCCN3CCOCC3)c(C)o2)cc1OC (centres undefined) | -1 | -12 | 3 | -3 | 18 | 99*
CCOC(=O)c1ccccc1NC(=O)COc1ccccc1 | 0 | · | -1 | -1 | -9 | 97*
O=C(O)c1ccc(N2C(=O)c3cccc4c(C(=O)O)ccc(c34)C2=O)cc1 | -2 | 53* | 2 | 3 | 0 | -50
COC(=O)c1cc(NCc2ccccc2F)ccc1N1CCOCC1 | 0 | · | 2 | -5 | -21 | 99*
CCc1c(C(=O)NNC(=S)Nc2ccc(S(=O)(=O)Nc3ncccn3)cc2)csc1C | 0 | -2 | 1 | 1 | -5 | 98*
COc1ccc(OC)c(C2CC(=O)N3CN(c4ccccc4F)CSC3=C2C#N)c1 (centres undefined) | -5 | 4 | 2 | · | -12 | 79*
CC1(C)CC(=O)c2cc(C(=O)NNc3ccccc3)c(=O)n(-c3ccccc3)c2C1 | 0 | -8 | -2 | -4 | 72 | 98*
CCNC(=O)C[C@H]1C=C[C@H](NC(=O)C2CCOCC2)[C@@H](CO)O1 | · | -2 | · | · | · | ·
Cc1cc(C)nc(NCC(O)CNc2ccccc2C)n1 (centres undefined) | 0 | · | 1 | 14 | -9 | 98*
CCCNC(=O)N(C)C[C@H]1Oc2cc(C#CC3CC3)ccc2S(=O)(=O)N([C@@H](C)CO)C[C@@H]1C | · | -2 | · | · | · | ·
O=C1/C(=C\c2ccco2)SC(=S)N1c1ccc(O)cc1 | 0 | 38* | 1 | 10 | 393 | ?
CCn1c(C)nc2cc(C(=O)N/N=C/c3ccc(OC)cc3)ccc21 | 0 | 8 | -1 | 2 | -7 | 2
Cc1ccc(S(=O)(=O)N2CCOCC2)cc1NC(=O)CN1CCN(c2ccc(O)cc2)CC1 | -1 | 4 | -6 | 1 | -18 | 97*
COc1ccc(NC(=O)N(C)C[C@@H]2Oc3ccc(N(C)C)cc3C(=O)N([C@@H](C)CO)C[C@@H]2C)cc1 | · | -3 | · | · | · | ·
CCOC(=O)c1ccccc1NC(=O)COC(=O)C1CCN(S(=O)(=O)c2ccccc2C(=O)OC)CC1 | 2 | 60* | 3 | -3 | 6 | -1
O=C(NC1CCCCC1)C(c1ccnc2ccccc12)N1CCc2ccccc2C1 (centres undefined) | · | 76* | 2 | · | · | ·
CCc1nc(Sc2nnnn2-c2ccccc2)c2c3c(sc2n1)CCCC3 | 1 | -3 | -7 | 0 | 1 | 10

Screens from PubChem BioAssay.
